Shown are actives, neighbours in structure and some others; about 12% of the full set was active somewhere.
HP1b binding inh = HP1-beta chromodomain-methylated histone interaction inhibition; Potency, µM (highest dose often 114 µM), for inactives: top-dose activity change, negative = inhibition, usual class: inhibitors; AID 540317; AlphaScreen HP1-beta / biotin-H3K9me3 peptide binding; 390,000 compounds, 0.56% hits; further: nearly all actives have a fitted effect of over 70% in size
Target sequence (P83916 whole entry, looked up): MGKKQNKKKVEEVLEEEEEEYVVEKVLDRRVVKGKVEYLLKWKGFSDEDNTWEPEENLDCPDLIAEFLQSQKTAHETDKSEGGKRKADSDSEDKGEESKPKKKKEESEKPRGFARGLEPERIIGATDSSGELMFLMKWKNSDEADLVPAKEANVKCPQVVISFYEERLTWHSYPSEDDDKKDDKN
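Compound inhibition of the preformed complex between 50 nM HP1-beta and 50 nM biotinylated H3K9me3 peptide was read by AlphaScreen. Buffer was PBS pH 7.4 with 0.01% Tween-20. Incubations ran 30 min at room temperature, with 10 ug/mL donor/acceptor beads.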
G9a block = inhibitors of human histone lysine methyltransferase G9a; Q96KQ7; G9a H3K9 monomethylation, AlphaScreen, 2 h; Potency, µM (titrated, usually from 102 µM), inactives show at the top dose activity, negative = inhibition, usual class: inhibitors; 350,000 compounds, 8.8% hits; AID 504332; further: on the % scale 0 is the no-effect control and ±100 the full control effect; nearly all actives have a fitted effect of over 75% in size
Target sequence (Q96KQ7 913-1193 limits assumed): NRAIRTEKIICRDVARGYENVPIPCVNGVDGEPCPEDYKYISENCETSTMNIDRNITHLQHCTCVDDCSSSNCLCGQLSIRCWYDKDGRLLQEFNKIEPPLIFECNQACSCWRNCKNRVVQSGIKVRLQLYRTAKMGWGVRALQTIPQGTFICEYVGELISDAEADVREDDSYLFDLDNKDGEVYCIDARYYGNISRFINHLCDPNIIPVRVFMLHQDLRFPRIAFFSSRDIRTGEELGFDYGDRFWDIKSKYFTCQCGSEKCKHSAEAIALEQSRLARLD
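Chemiluminescent proximity detection of H3K9 monomethylation, read after 10 min bead incubation in the dark. Reaction: 20 nM G9a, 500 nM biotin-H3K9 peptide, 20 uM SAM cofactor, 2 h, room temperature, following 15 min enzyme-compound preincubation.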
JMJD2A Tudor = JMJD2A Tudor domain (human) inhibition. Potency, µM (top dose mostly 114 µM), without a hit: top-dose activity change, negative = inhibition, hits mostly inhibitors. AlphaScreen JMJD2A-Tudor / H3K4me3 peptide binding. 390,000 compounds, 4.4% hits; further: on the % scale 0 is the no-effect control and ±100 the full control effect; nearly all actives have a fitted effect of over 50% in size
Sfp inh = inhibitors of Bacillus subtilis Sfp phosphopantetheinyl transferase | Q9F4F7 | Biochemical Sfp PPTase activity, qHTS | Potency, µM, for the others: largest response in the series, negative = inhibition, hits mostly inhibitors | 310,000 compounds, 3.5% hits | AID 1490;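 further: the enzyme is Sfp with the accession as filed and its product quenches rhodamine fluorescence; 0% = enzyme reaction without inhibitor and -100% = no enzyme wells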
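With Hepes-Na pH 7.6 buffer containing 10 mM MgCl2, Sfp (15 nM) modified BHQ-2-YbbR (12.5 uM) using rhodamine-CoA (5 uM). Two reads 30 minutes apart at 525/598 nm yielded each well's rate.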
BAZ2B inh = BAZ2B (human) inhibition | Q9UIF8 | AlphaScreen BAZ2B-H3K14Ac peptide displacement | Potency, µM (doses to about 114 µM), inactives show at the top dose activity change, negative = inhibition, actives largely listed as inhibitors | 360,000 compounds, 4.4% hits; further: on the % scale 0 is the no-effect control and ±100 the full control effect; nearly all actives have a fitted effect of over 60% in size
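Multi-concentration screen (max 110 uM) measuring displacement of acetylated histone H3 peptide from BAZ2B by AlphaScreen, using 50 nM protein, 50 nM peptide and 10 ug/mL streptavidin donor plus Ni-chelate acceptor beads.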
* marks the source's active call; other numbers are inactive results; u = inconclusive; x = not tested or not shown; ! = not confirmed by another sample; [ ] = another dose, or the depositor's remark. The call rests on the fitted dose curve; in most records, active means well fitted curve in the direction sought with a large enough effect; inconclusive means small, poorly fitted or top-dose-only effect, or another doubt; inactive means no such curve, though single readings can be large; an effect the other way counts as inactive or inconclusive. Potency means the concentration at half of the fitted maximal effect.

SMILES	HP1b binding inh	G9a block	JMJD2A Tudor	Sfp inh	BAZ2B inh
COc1ccc(-n2nnnc2SCC(=O)NCCc2ccccc2)cc1OC	32%	22µM*	-3%	8%	u
O=C(O)c1cc(O)c2c(c1)C(=O)c1cc(O)cc(O)c1C2=O	-38%	-32%[12.7 µM]	u	10µM*!	50µM*
COc1ccc(CNc2nc(-c3c(C)noc3C)nc3ccccc23)c(OC)c1	x	-11%[0.501 µM]	x	u	x
Cn1c(=O)c2c(nc(CO)n2C)n(C)c1=O	-12%	-15%	-7%	13%	-14%
O=C(Nc1ccc(N2CCOCC2)cc1)Nc1ccc2nc(-c3ccco3)c(-c3ccco3)nc2c1	-17%	1.8µM*	u	10µM*	5%
CCCCCC[n+]1c(-c2ccccc2)csc1Nc1ccccc1	17%	16µM*	-11%	0%	18µM*
CCCCn1c(SCc2c(C)noc2C)nc2cc(S(N)(=O)=O)ccc21	34%	50µM*	-6%	-7%	0%
O=C(NC(CC(=O)N1CCN(c2ccccc2O)CC1)c1ccccc1)c1ccccc1Cl (configuration not stated)	14%	u	-12%	x	3%
COc1ccc(NC(=O)CC2SC(=NCC3CCCO3)NC2=O)cc1 (configuration not stated)	11%	-8%[59 µM]	-19%	7%	-5%
COc1ccc(NC(=O)COC(=O)c2ccc3ccccc3n2)cc1OC	21%	x	-18%	x	x
O=C1/C(=C/c2cccnc2)SC(=S)N1c1ccccc1	28%	u	-4%	-18%	8%
CCN(CC(=O)Nc1ccccc1OC)C(=O)COc1ccc(C#N)cc1	18%	x	-7%	x	x
COc1ccccc1C1CC(=O)Oc2cc(O)ccc21 (configuration not stated)	25%	17%	u	3%	x
Cc1ccc(-n2ncc(C(=O)N3CCCCC3)c2C2CCN(C(=O)OC(C)(C)C)CC2)c(C)c1	7%	-17%[59 µM]	-16%	x	2%[57.1 µM]
CC(C)[C@H](NS(=O)(=O)c1ccccc1)C(=O)OCC(=O)Nc1cccc(S(N)(=O)=O)c1	32%	x	-15%	x	x
CC(=O)Nc1cccc(OCc2cccc(C3Nc4ccccc4C(=O)N3Cc3ccco3)c2)c1 (configuration not stated)	x	x	32µM*	x	x
Cc1cccc(NC(=O)c2c(C)oc3ncnc(N4CCCCC4)c23)c1C	36%	-4%[59 µM]	-19%	x	-2%[57.1 µM]
Cc1sc2nc3c(SC(C)C(=O)O)cc(C(=O)c4ccccc4O)cn3c(=O)c2c1C (configuration not stated)	-13%	50µM*	-32%	50µM*	u
CC1(C)CC(=O)C2=C(C1)N(c1ccccc1C#N)C(N)=C(C#N)C2c1cccs1 (configuration not stated)	-5%	40µM*	u	-17%	56µM*
Cc1ccc(CN2C(=O)C(=O)c3cc(Br)cc(C)c32)cc1	13µM*	11µM*	25µM*	x	13µM*
CC(=O)NCCn1c(C)cc2ccccc21	17%	-35%	-15%	11%	13%
COC(=O)c1ccc(NS(=O)(=O)c2ccc3c(c2)n(C)c(=O)n3C)cc1	7%	1%	-24%	11%	u
CS(=O)(=O)c1ccc(C(=O)OCC(=O)NC2CCS(=O)(=O)C2)cc1[N+](=O)[O-] (configuration not stated)	40%	-50%	-13%	18%	1%
CCOC(=O)c1c(C)[nH]c(C)c1C(=O)COC(=O)CCOc1ccccc1OC	-23%	u	79µM*	-5%	-32%
Cc1ccc(-c2csc3ncn(CC#N)c(=O)c23)cc1C	u	u	50µM*	7%	50µM*
SMILES	HP1b binding inh	G9a block	JMJD2A Tudor	Sfp inh	BAZ2B inh
CCOC(=S)N/C(=N\S(C)(=O)=O)c1ccccc1	19%	16µM*	-11%[11.4 µM]	20µM*	-19%
O=C(COc1ccccc1/C=C\c1nc(O)c([N+](=O)[O-])c(=O)[nH]1)Nc1ccccc1	-10%	50µM*	-22%	-5%	u
CCCC(=O)Nc1ccc(NC(=S)NC(=O)c2cccs2)cc1	39%	32µM*	-12%	-15%	u
N#Cc1c(NC(=O)c2cc3nc(-c4ccc(Br)cc4)cc(C(F)(F)F)n3n2)sc2c1CCCC2	-10%	10µM*	-11%	x	4%
CC1CC(C)(C)CC2(C1)NC(=O)N(CC(=O)N1CCN(S(=O)(=O)c3ccc(F)c(F)c3F)CC1)C2=O (configuration not stated)	26%	x	20µM*	x	x
Cc1ccc(NC(=O)c2ccc3ncsc3c2)cc1S(=O)(=O)N(C)C	x	u	x	56µM*	56µM*
CC(=O)NC(CC(=O)OCC(=O)c1c(N)n(C)c(=O)n(C)c1=O)c1ccccc1 (configuration not stated)	-12%	-11%	13µM*	21%	-18%
O=C(NCc1ccccc1)n1cc(P(=S)(c2ccccc2)c2ccccc2)c2ccccc21	x	x	-11%	x	x
CC1CCN(c2ccc(-c3cccc(NS(=O)(=O)c4ccc(Cl)s4)c3)nn2)CC1	9%[57 µM]	-5%[59 µM]	-31%	x	-17%
COc1ccc(NC(=O)c2c(NC(=O)c3ccc(Br)cc3)sc3c2CCCC3)cc1	38%	u	1%	x	2%
Cc1ccc(Cl)cc1Nc1nc(-c2sc(NC(=O)c3cccc(Cl)c3)nc2C)cs1	x	32µM*	x	-1%	u
CCC(C)NCCCOc1ccc([N+](=O)[O-])cc1 (configuration not stated)	-19%	u	79µM*	-19%	u
COc1c(Cl)cc(Cl)cc1CNCCNCC(C)O (configuration not stated)	38%	35µM*	u	-5%	-30%[57.1 µM]
c1ccc(-c2nn3c(Cn4nnc5ccccc54)nnc3s2)cc1	u	3.2µM*	u	-100%	1%
CSc1cc2c(s1)c1cnn(Cc3ccccc3F)c(=O)c1n2C	x	x	-13%	x	x
O=C(NNC(=O)C1C2C=CC(C2)C1C(=O)O)c1cc(Cl)ccc1O (configuration not stated)	39%	-8%	-4%	u	-17%
CCN(Cc1ccccc1)C(=O)CCc1nc(-c2ccc(C)cc2)no1	80%	140%	20%	-6%	43%
O=C1CCN(S(=O)(=O)c2ccccc2)C2CCCCC12 (configuration not stated)	-5%	-28%	-25%[57.1 µM]	11%	-3%
O=C(CSc1nnc(Cc2ccccc2)n1Cc1ccco1)NC12CC3CC(CC(C3)C1)C2	5%	3%[12.7 µM]	u	-12%	u
O=C(CN1C(=O)/C(=C/c2cccc(Cl)c2)SC1=S)NC1C=CS(=O)(=O)C1 (configuration not stated)	2%	-8%	-19%	-27%	-27%
COc1cccc(NC(=O)CCNS(=O)(=O)c2ccc3c(c2)CCCC(=O)N3)c1	-9%	1%[59 µM]	-6%	x	-9%
COc1ccc(Oc2ncc3nc(C)c(=O)n(Cc4cccc(OC)c4)c3n2)cc1	x	7%[0.501 µM]	x	6%	x
CC(C)(O)C1Cc2cc(/C=C/C(=O)O)c(O)cc2O1 (configuration not stated)	u	2µM*	4µM*	6.3µM*	20µM*
c1ccc(Nc2cc(Nc3ccccc3)[nH]n2)cc1	-26%	u	u	-13%	45µM*

Assay outcomes: PubChem, National Center for Advancing Translational Sciences (NCATS)
